Experimental data: PMC7862700, “An all-to-all approach to the identification of sequence-specific readers for epigenetic DNA modifications on cytosine”

How the values were obtained:
Assay in all cases: DAPPL (digital affinity profiling via proximity ligation, sequencing); 10 mM Tris-HCl pH 7.5, 50 mM NaCl, 1 mM DTT, 4% glycerol, room temperature, 30 min; GST-TFs on glutathione beads, 16-mer random dsDNA library, 0.1% formaldehyde crosslink after washing; high values mean tight binding
Conditions in all cases: protein: recombinant; tags: N-terminal GST; dsDNA, one strand shown
FLI1 = target: T1, FLI1 (Homo sapiens, UniProt Q01543 1-452)
T1 sequence: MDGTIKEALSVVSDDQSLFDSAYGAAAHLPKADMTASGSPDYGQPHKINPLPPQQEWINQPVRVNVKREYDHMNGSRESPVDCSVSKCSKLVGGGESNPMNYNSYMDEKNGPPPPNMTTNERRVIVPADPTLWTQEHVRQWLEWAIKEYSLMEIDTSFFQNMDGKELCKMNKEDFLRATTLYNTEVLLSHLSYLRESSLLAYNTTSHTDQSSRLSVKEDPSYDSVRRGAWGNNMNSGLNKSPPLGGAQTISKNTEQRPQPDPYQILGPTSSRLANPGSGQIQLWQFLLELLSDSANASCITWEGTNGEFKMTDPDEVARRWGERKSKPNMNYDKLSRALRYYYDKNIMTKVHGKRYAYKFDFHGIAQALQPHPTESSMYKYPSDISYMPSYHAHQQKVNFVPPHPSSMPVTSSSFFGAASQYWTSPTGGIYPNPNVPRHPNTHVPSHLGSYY
How it was run: (§1)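 The binding signal reported is, for every hexamer, its read frequency for a factor over its read frequency for the tag-only sample. Reads came from pools of yeast-expressed, GST-fused human transcription factors on glutathione beads, barcoded with DNA and mixed with that sample, which were incubated with 200 nmole of a random double-stranded 16-mer DNA library in Tris/NaCl/DTT/glycerol buffer at room temperature for 30 min. After washing, the pools were crosslinked with 0.1% formaldehyde, proximity-ligated with BsaI/T4 ligase for 1 h at 37 °C, PCR-amplified and sequenced on an Illumina NextSeq500.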

ELK1 = target: T2, ELK1 (Homo sapiens, UniProt P19419 1-428)
T2 sequence: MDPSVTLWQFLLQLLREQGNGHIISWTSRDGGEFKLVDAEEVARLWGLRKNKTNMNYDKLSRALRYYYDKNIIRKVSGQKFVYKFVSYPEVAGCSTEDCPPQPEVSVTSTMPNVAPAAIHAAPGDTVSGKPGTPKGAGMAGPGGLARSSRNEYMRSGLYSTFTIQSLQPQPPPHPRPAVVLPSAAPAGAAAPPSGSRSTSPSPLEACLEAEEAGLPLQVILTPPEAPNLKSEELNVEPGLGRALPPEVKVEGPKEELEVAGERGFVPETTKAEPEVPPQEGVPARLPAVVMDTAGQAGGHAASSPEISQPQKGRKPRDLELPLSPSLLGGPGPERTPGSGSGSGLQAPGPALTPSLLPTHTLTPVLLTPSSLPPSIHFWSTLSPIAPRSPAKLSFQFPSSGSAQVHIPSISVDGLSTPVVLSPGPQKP
How it was run: as §1

GABPA = target: T3, GABPA (Homo sapiens, UniProt Q06546 1-454)
T3 sequence: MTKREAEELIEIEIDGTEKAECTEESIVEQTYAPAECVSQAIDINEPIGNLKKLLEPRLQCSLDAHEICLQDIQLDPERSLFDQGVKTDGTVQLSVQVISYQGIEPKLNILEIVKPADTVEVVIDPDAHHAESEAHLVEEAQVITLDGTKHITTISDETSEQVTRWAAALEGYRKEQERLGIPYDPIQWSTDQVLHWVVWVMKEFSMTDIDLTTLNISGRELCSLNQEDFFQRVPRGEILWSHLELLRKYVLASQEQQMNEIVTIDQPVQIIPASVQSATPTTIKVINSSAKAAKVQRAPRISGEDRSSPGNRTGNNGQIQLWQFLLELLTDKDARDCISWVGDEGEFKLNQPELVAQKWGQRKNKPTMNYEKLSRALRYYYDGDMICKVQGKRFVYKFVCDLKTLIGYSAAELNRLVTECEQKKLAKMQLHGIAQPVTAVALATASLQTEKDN
How it was run: as §1

ERG = target: T4, ERG (Homo sapiens, UniProt P11308 1-479)
T4 sequence: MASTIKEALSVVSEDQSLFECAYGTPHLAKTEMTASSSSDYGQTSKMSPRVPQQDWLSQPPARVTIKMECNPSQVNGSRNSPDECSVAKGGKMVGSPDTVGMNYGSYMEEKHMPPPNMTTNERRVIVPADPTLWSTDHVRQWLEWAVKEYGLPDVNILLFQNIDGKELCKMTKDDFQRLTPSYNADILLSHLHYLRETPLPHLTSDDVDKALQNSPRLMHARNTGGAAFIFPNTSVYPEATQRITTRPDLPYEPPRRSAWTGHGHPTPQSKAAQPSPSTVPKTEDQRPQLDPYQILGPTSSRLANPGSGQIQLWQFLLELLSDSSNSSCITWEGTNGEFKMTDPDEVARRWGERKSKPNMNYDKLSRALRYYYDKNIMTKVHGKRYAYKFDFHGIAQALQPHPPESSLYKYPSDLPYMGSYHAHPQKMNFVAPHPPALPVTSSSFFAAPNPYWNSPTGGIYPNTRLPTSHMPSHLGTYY
How it was run: as §1

ELF1 = ELF1 (Homo sapiens, UniProt P32519 1-619)
How it was run: as §1

EHF = target: T5, EHF (Homo sapiens, UniProt Q9NZC4 1-300)
T5 sequence: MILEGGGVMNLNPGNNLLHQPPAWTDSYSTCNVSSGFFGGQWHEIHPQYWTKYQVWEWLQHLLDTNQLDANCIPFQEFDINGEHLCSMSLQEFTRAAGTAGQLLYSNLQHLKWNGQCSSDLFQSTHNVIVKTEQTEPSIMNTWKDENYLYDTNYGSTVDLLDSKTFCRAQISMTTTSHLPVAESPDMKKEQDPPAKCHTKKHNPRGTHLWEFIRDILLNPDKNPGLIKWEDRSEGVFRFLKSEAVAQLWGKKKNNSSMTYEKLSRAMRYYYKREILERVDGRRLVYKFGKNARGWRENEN
How it was run: as §1

SPI1 = SPI1 (Homo sapiens, UniProt P17947 1-270)
How it was run: as §1

SPIB = SPIB (Homo sapiens, UniProt Q01892 1-262)
How it was run: as §1

ELK3 = target: T6, ELK3 (Homo sapiens, UniProt P41970 1-407)
T6 sequence: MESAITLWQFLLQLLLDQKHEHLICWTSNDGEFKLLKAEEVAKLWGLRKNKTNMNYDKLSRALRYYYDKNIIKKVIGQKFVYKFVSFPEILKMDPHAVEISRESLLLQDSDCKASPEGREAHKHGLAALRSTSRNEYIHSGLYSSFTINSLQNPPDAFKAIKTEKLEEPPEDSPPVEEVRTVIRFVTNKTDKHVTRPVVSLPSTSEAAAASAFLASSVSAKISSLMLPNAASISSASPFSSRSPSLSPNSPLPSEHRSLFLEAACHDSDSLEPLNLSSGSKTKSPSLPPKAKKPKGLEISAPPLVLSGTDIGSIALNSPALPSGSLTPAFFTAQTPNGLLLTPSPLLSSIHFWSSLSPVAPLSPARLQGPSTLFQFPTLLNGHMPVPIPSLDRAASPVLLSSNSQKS
How it was run: as §1

ELF1, sequence (P32519 whole entry): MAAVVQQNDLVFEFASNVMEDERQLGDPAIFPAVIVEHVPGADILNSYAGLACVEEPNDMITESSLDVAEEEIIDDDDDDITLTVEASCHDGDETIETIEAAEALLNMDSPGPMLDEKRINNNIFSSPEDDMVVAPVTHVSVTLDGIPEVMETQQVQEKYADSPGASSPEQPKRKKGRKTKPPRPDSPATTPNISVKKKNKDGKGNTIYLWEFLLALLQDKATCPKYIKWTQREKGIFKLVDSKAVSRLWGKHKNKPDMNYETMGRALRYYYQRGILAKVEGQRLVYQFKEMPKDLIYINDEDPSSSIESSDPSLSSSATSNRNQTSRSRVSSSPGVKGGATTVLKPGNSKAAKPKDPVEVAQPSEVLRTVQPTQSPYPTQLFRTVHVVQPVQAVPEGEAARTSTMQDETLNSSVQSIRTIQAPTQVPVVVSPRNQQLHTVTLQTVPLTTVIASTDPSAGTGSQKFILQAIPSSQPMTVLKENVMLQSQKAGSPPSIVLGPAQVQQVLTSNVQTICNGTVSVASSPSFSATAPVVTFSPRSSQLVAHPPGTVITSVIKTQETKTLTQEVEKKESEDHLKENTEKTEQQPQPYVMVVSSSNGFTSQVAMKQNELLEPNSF
SPIB, sequence (Q01892 whole entry): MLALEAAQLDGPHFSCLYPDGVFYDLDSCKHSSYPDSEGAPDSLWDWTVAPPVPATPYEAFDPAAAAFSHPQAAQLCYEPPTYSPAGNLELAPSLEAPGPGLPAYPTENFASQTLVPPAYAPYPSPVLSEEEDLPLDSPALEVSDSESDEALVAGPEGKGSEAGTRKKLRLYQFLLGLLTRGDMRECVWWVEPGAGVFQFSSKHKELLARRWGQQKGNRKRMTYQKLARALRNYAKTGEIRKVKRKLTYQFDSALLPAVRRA

Row | Sequence | binding signal (FLI1) | binding signal (ELK1) | binding signal (GABPA) | binding signal (ERG) | binding signal (ELF1) | binding signal (EHF) | binding signal (SPI1) | binding signal (SPIB) | binding signal (ELK3)
1 | ACATCC | 2.58 fold enrichment (6-mer frequency, TF over GST control) | 2.73 fold enrichment (6-mer frequency, TF over GST control) | 2.39 fold enrichment (6-mer frequency, TF over GST control) | 3.08 fold enrichment (6-mer frequency, TF over GST control) | 2.35 fold enrichment (6-mer frequency, TF over GST control) | 2.7 fold enrichment (6-mer frequency, TF over GST control) | 2.5 fold enrichment (6-mer frequency, TF over GST control) | 2.69 fold enrichment (6-mer frequency, TF over GST control) | 2.98 fold enrichment (6-mer frequency, TF over GST control)
2 | CTCTGG | 1.31 fold enrichment (6-mer frequency, TF over GST control) | 1.5 fold enrichment (6-mer frequency, TF over GST control) | 1.3 fold enrichment (6-mer frequency, TF over GST control) | 1.28 fold enrichment (6-mer frequency, TF over GST control) | 1.34 fold enrichment (6-mer frequency, TF over GST control) | 1.35 fold enrichment (6-mer frequency, TF over GST control) | 1.4 fold enrichment (6-mer frequency, TF over GST control) | 1.12 fold enrichment (6-mer frequency, TF over GST control) | 1.48 fold enrichment (6-mer frequency, TF over GST control)
3 | TCTTAC | 1.29 fold enrichment (6-mer frequency, TF over GST control) | 1.36 fold enrichment (6-mer frequency, TF over GST control) | 1.33 fold enrichment (6-mer frequency, TF over GST control) | 1.23 fold enrichment (6-mer frequency, TF over GST control) | 1.32 fold enrichment (6-mer frequency, TF over GST control) | 1.2 fold enrichment (6-mer frequency, TF over GST control) | 1.26 fold enrichment (6-mer frequency, TF over GST control) | 1.26 fold enrichment (6-mer frequency, TF over GST control) | 1.3 fold enrichment (6-mer frequency, TF over GST control)
4 | ATCCTA | 1.54 fold enrichment (6-mer frequency, TF over GST control) | 1.34 fold enrichment (6-mer frequency, TF over GST control) | 1.37 fold enrichment (6-mer frequency, TF over GST control) | 1.4 fold enrichment (6-mer frequency, TF over GST control) | 1.37 fold enrichment (6-mer frequency, TF over GST control) | 1.3 fold enrichment (6-mer frequency, TF over GST control) | 1.27 fold enrichment (6-mer frequency, TF over GST control) | 1.48 fold enrichment (6-mer frequency, TF over GST control) | 1.43 fold enrichment (6-mer frequency, TF over GST control)
5 | ATCCTG | 1.38 fold enrichment (6-mer frequency, TF over GST control) | 1.43 fold enrichment (6-mer frequency, TF over GST control) | 1.34 fold enrichment (6-mer frequency, TF over GST control) | 1.62 fold enrichment (6-mer frequency, TF over GST control) | 1.36 fold enrichment (6-mer frequency, TF over GST control) | 1.41 fold enrichment (6-mer frequency, TF over GST control) | 1.4 fold enrichment (6-mer frequency, TF over GST control) | 1.55 fold enrichment (6-mer frequency, TF over GST control) | 1.5 fold enrichment (6-mer frequency, TF over GST control)
6 | TCGACC | 1.28 fold enrichment (6-mer frequency, TF over GST control) | 1.32 fold enrichment (6-mer frequency, TF over GST control) | 1.4 fold enrichment (6-mer frequency, TF over GST control) | 1.27 fold enrichment (6-mer frequency, TF over GST control) | 1.29 fold enrichment (6-mer frequency, TF over GST control) | 1.23 fold enrichment (6-mer frequency, TF over GST control) | 1.29 fold enrichment (6-mer frequency, TF over GST control) | 1.28 fold enrichment (6-mer frequency, TF over GST control) | 1.35 fold enrichment (6-mer frequency, TF over GST control)
7 | CTCTTT | 1.37 fold enrichment (6-mer frequency, TF over GST control) | 1.33 fold enrichment (6-mer frequency, TF over GST control) | 1.39 fold enrichment (6-mer frequency, TF over GST control) | 1.43 fold enrichment (6-mer frequency, TF over GST control) | 1.53 fold enrichment (6-mer frequency, TF over GST control) | 1.55 fold enrichment (6-mer frequency, TF over GST control) | 2.23 fold enrichment (6-mer frequency, TF over GST control) | 1.42 fold enrichment (6-mer frequency, TF over GST control) | 1.66 fold enrichment (6-mer frequency, TF over GST control)
8 | TCTCTA | 1.21 fold enrichment (6-mer frequency, TF over GST control) | 1.31 fold enrichment (6-mer frequency, TF over GST control) | 1.23 fold enrichment (6-mer frequency, TF over GST control) | 1.36 fold enrichment (6-mer frequency, TF over GST control) | 1.36 fold enrichment (6-mer frequency, TF over GST control) | 1.34 fold enrichment (6-mer frequency, TF over GST control) | 1.26 fold enrichment (6-mer frequency, TF over GST control) | 1.33 fold enrichment (6-mer frequency, TF over GST control) | 1.22 fold enrichment (6-mer frequency, TF over GST control)
